SMILES strings stand for the structures. “And” between values parts separate entries of the source, which are not always exact repeats. Equal entries are not always repeated.

Assay [1] concerns HT29 sg-Ctrl (RNF43 wildtype). Kind of assay: cell viability activity relative to DMSO (negative = inhibition); higher = more viable cells (less growth inhibition). As to conditions: 5 µM; 96 h. The procedure:
(§1)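 Broad Repurposing Library primary screen at a single dose of 5 uM. HT29 sg-Ctrl and HT29 RNF43 G659fs CRISPR-edited isogenic cells were seeded at 2500 cells/well in 384-well plates in duplicate and treated for 96 h. Viability was read by CellTiter-Glo and reported as % activity relative to DMSO, with MG132 as the positive control (negative = growth inhibition).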

Assay [2] relates to HT29 RNF43 G659fs (RNF43 659mut, CRISPR-edited). The description is as above. As to conditions: 5 µM; 96 h. The procedure:
as §1

For the molecule `OCCN1CCN(CCCN2c3ccccc3Sc3ccc(Cl)cc32)CC1`, in assay [1], the cell viability activity is -90.5%.
In the case of `Cn1cc(-c2ccc(S(=O)(=O)n3ccc(/C=C/C(=O)Nc4ccccc4N)c3)cc2)cn1`, the cell viability activity in assay [2] is -62.6%; in assay [1] it was -63.3%.
Take `CCCCc1ccc2[nH]c(NC(=O)OC)nc2c1`: the cell viability activity was -66.1% in assay [2] and -76.7% in assay [1].
On the same counts, the results for `COc1ccc(F)c(F)c1C(=O)c1cnc(NC2CCN(S(C)(=O)=O)CC2)nc1N` are -69% and -65.9%.
With `Cc1nnc(C[C@@H]2C=C(c3ccc(Cl)cc3)c3ccccc3-n3c(C)nnc32)o1`, the cell viability activity was -63.5% in assay [2] and -64.7% in assay [1].
As for `Nc1ccc(-c2ccc3ncc4ccc(=O)n(-c5cccc(C(F)(F)F)c5)c4c3c2)cn1`, the cell viability activity in assay [2] is -63.8%; in assay [1], -42.1%.
Take `O=C(Cc1ccc(-c2ccc(OCCN3CCOCC3)cc2)cn1)NCc1ccccc1`: the results for the cell viability activity in assay [2] and in assay [1] were -59.4% and -52%, respectively.
For the molecule `Cc1[nH]c2ccccc2c1CCNCc1ccc(/C=C/C(=O)NO)cc1`, the figures for the cell viability activity in assay [2] and in assay [1] were -99.3% and -96.1%, respectively.
As for `CCC[C@H](Nc1nc(-c2ccc(NC(=O)NCC)c(OC)c2)ncc1C)c1cccnc1`, the values for the cell viability activity in assay [2] and in assay [1] were -57.8% and -49.4%, respectively.
Turning to `CCCCc1nc2cc(/C=C/C(=O)NO)ccc2n1CCN(CC)CC`, the cell viability activity was -99.3% in assay [2] and -98.6% in assay [1].
Consider `C=C1/C(=C\C=C2/CCC[C@]3(C)[C@@H]([C@H](C)CCCC(C)C)CC[C@@H]23)C[C@@H](O)C[C@@H]1O`, for which the cell viability activity in assay [2] is -54.3%; in assay [1] it was -70%.
On the same counts, the results for `CCCCCCCCCCC(CO)CCCCCCCC` (centres undefined) are -65.4% and -76.7%.
Turning to `Nc1ncccc1-c1nc2ccc(-c3ccccc3)nc2n1-c1ccc(C2(N)CCC2)cc1`, the results for the cell viability activity in assay [2] and in assay [1] were -70.4% and -49.1%, respectively.
Take `O=C(CCCCCN1C(=O)c2cccc3cccc(c23)C1=O)NO`: the cell viability activity in assay [1] is -71.7%.
Same read-out and setting: in the case of `COc1cc([C@@H]2c3cc4c(cc3[C@@H](O[C@@H]3O[C@@H]5CO[C@@H](c6cccs6)O[C@H]5[C@H](O)[C@H]3O)[C@H]3COC(=O)[C@H]23)OCO4)cc(OC)c1O` it was -90.9% and -80.9%.
As for `COc1cc(OC)c(/C=C/S(=O)(=O)Cc2ccc(OC)c(NCC(=O)O)c2)c(OC)c1`, the cell viability activity in assay [2] was -58.2%; in assay [1], -54.8%.
The corresponding values for `COc1ncc(-c2ccc3nccc(-c4ccnnc4)c3c2)cc1NS(=O)(=O)c1ccc(F)cc1F` are -93.8% and -89.3%.
On to `Nc1ncnc2c1nc(Br)n2[C@@H]1O[C@@H]2COP(=O)(O)O[C@H]2[C@H]1O`, for which the cell viability activity in assay [2] is -26.8%; in assay [1], -6.53%.
For the molecule `CC[C@]1(O)C[C@H]2CN(CCc3c([nH]c4ccccc34)[C@@](C(=O)OC)(c3cc4c(cc3OC)N(C=O)[C@H]3[C@@](O)(C(=O)OC)[C@H](OC(C)=O)[C@]5(CC)C=CCN6CC[C@]43[C@@H]65)C2)C1`, in assay [1], the cell viability activity was -54.5%.

For the origin of these results see the supplement of paper PMC9177965.
